Data on 8 compounds can be found in PubChem BioAssay (NCI).

Some test systems named below: SR leukemia; RPMI-8226 leukemia; OVCAR-8 ovarian; OVCAR-5 ovarian; OVCAR-4 ovarian; SK-OV-3 ovarian; IGROV1 ovarian; OVCAR-3 ovarian; HS 578T breast; NCI/ADR-RES ovarian; T-47D breast; BT-549 breast; MDA-MB-435 melanoma; SW-620 colon; HCT-116 colon; HCC-2998 colon; KM12 colon; MDA-MB-468 breast; MCF7 breast.
Holding throughout (experiment): NCI-60 one-dose screen, 48 h (100 = growth as untreated, 0 = no growth, -100 = all killed)
Conditions in all cases: 10 µM unless noted

This is part of a sample that, as a whole, favours compounds with a hit. Of some 83,000 tested, about 20% had one in any assay.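 The endpoint reported here, percent growth, reads 100 for growth as untreated, 0 for no net growth and -100 for all cells dead.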 Unmarked numbers belong to inactive results. Calls of active or inactive are those of the source. The calls were made as follows: active = growth percent below 10; inactive = the rest.

Turning to `CC(=O)c1cc(C(=O)c2ccccc2)n2c1ccc1ccccc12`, the growth is 81.4% with SR leukemia; 95.6% in the assay with RPMI-8226 leukemia; 99% in the assay with OVCAR-8 ovarian; 103% with OVCAR-5 ovarian; 102% in the assay on OVCAR-4 ovarian; 85.8% with SK-OV-3 ovarian. For the same compound, the growth in the assay with IGROV1 ovarian was 88.6%; in the assay on OVCAR-3 ovarian, 112%; with HS 578T breast, 94.1%; in the assay with NCI/ADR-RES ovarian, 101%; in the assay with T-47D breast it was 83.5%; with BT-549 breast it was 73%. Also, the growth in the assay on MDA-MB-435 melanoma was 108%; in the assay with SW-620 colon it was 99.3%; in the assay on HCT-116 colon it was 82.4%; in the assay on HCC-2998 colon it was 121%; with KM12 colon, 83.1%; with MDA-MB-468 breast it was 93.9%.

In the case of `C=C1CCC2C3(C)COC(c4cccc(F)c4)OC3CCC2(C)C1C/C=C1/C(=O)OCC1O` (configuration not stated), the growth in the assay with SR leukemia is 9.74% (active); in the assay with RPMI-8226 leukemia it was 10.5%; in the assay with OVCAR-8 ovarian, -52.2% (active); in the assay with OVCAR-5 ovarian, 22.1%; in the assay on OVCAR-4 ovarian, -0.215% (active); with SK-OV-3 ovarian, 60.5%. In addition, the growth in the assay with IGROV1 ovarian was -24% (active); in the assay with OVCAR-3 ovarian, -71.8% (active); with HS 578T breast, 15.9%; in the assay on NCI/ADR-RES ovarian, -18% (active); with BT-549 breast, -82.2% (active); with MDA-MB-435 melanoma it was -10.3% (active). For the same compound, the growth with SW-620 colon is -63% (active); in the assay with MCF7 breast, -7.05% (active); with HCT-116 colon, -73.8% (active); with HCC-2998 colon, -51% (active); with KM12 colon, -27.8% (active); in the assay with MDA-MB-468 breast it was -35.2% (active).

`O=C(/C=C/Nc1ccc2oc(=O)ccc2c1)c1cc2cc(Br)ccc2oc1=O`: the growth in the assay with SR leukemia is 99.2%; in the assay with RPMI-8226 leukemia it was 103%; with OVCAR-8 ovarian, 104%; in the assay with OVCAR-5 ovarian, 108%; in the assay with OVCAR-4 ovarian it was 102%; with SK-OV-3 ovarian, 99.8%. Besides, the growth in the assay with IGROV1 ovarian was 105%; with OVCAR-3 ovarian, 122%; with HS 578T breast, 92.6%; with NCI/ADR-RES ovarian it was 109%; in the assay with T-47D breast it was 94.4%; with BT-549 breast, 87.9%. The growth was 103% with MDA-MB-435 melanoma; 105% in the assay with SW-620 colon; 101% in the assay on HCT-116 colon; 113% in the assay on HCC-2998 colon; 111% in the assay on KM12 colon; 98.9% with MDA-MB-468 breast.

`CCCCSc1nc(Nc2ccc(S(N)(=O)=O)cc2)c(C#N)c(-c2ccc(Cl)cc2)n1`: the growth is 19.4% with SR leukemia; 52.7% in the assay with RPMI-8226 leukemia; -2.51% (active) in the assay on OVCAR-8 ovarian; 51.5% in the assay with OVCAR-5 ovarian; 2.66% (active) in the assay on OVCAR-4 ovarian; 30.4% in the assay with SK-OV-3 ovarian. The growth with IGROV1 ovarian is 37.5%; in the assay on OVCAR-3 ovarian it was 54.1%; in the assay with HS 578T breast it was 64.8%; in the assay with NCI/ADR-RES ovarian it was 16.4%; in the assay with T-47D breast it was 75.5%; in the assay with BT-549 breast it was 96.1%. For the same compound, the growth in the assay on MDA-MB-435 melanoma was 56.2%; with SW-620 colon, 37.3%; in the assay on HCT-116 colon it was 1.12% (active); in the assay with HCC-2998 colon, 64%; with KM12 colon it was 74.7%; in the assay with MDA-MB-468 breast, 76%.

Take `COc1ccc(-c2ccc(SCC(=O)Nc3ccc(S(N)(=O)=O)cc3Br)nn2)cc1`: the growth in the assay with SR leukemia is 92.7%; with RPMI-8226 leukemia, 85.8%; with OVCAR-8 ovarian, 48.7%; with OVCAR-5 ovarian, 99.6%; with OVCAR-4 ovarian, 38%; in the assay with SK-OV-3 ovarian, 62.3%. In addition, the growth with IGROV1 ovarian was 105%; in the assay with OVCAR-3 ovarian, 98.3%; in the assay with HS 578T breast it was 44.8%; in the assay on NCI/ADR-RES ovarian it was 95.3%; with T-47D breast, 76.9%; in the assay with BT-549 breast, 49.3%. The growth was 108% in the assay with MDA-MB-435 melanoma; 91.3% in the assay with SW-620 colon; 99.3% in the assay with HCC-2998 colon; 88.7% in the assay with KM12 colon; 86.9% with MDA-MB-468 breast.

Regarding `COc1ccc2c(c1)c(/C=N/Nc1ccc3ccccc3n1)cn2C`, the growth in the assay on SR leukemia was -17.3% (active); in the assay on RPMI-8226 leukemia, -26.7% (active); in the assay on OVCAR-8 ovarian it was 28.9%; with OVCAR-5 ovarian, 7.2% (active); with OVCAR-4 ovarian it was 12.3%; in the assay with SK-OV-3 ovarian, 54%. Besides, the growth is 16.4% in the assay with IGROV1 ovarian; -34.2% (active) with OVCAR-3 ovarian; 18.2% with HS 578T breast; 2.35% (active) in the assay with NCI/ADR-RES ovarian; 3.98% (active) in the assay on T-47D breast; 51.4% with BT-549 breast. Also, the growth is 11.2% in the assay on MDA-MB-435 melanoma; -67.3% (active) with SW-620 colon; -99.5% (active) in the assay with HCT-116 colon; -59.6% (active) in the assay on HCC-2998 colon; -66.5% (active) in the assay on KM12 colon; -41.6% (active) in the assay with MDA-MB-468 breast.

Regarding `CC12CC[C@@H]3[C@]4(C)COC(c5cn[nH]c5-c5cccc(Cl)c5)O[C@@H]4CC[C@@]3(C)[C@@H]1CC(C1=CCOC1=O)O2` (some centres not stated), the growth in the assay with SR leukemia was 29.7%; with RPMI-8226 leukemia, 13.8%; in the assay with OVCAR-8 ovarian, 38.7%; in the assay with OVCAR-5 ovarian it was 61.7%; with OVCAR-4 ovarian, 29.1%; in the assay with SK-OV-3 ovarian it was 62.4%. Further, the growth with IGROV1 ovarian was 49.8%; in the assay with OVCAR-3 ovarian, 44.5%; in the assay with HS 578T breast, 46.8%; in the assay on NCI/ADR-RES ovarian, 31.1%; in the assay with T-47D breast, 17.7%; in the assay with BT-549 breast, 0.371% (active). In addition, the growth in the assay with MDA-MB-435 melanoma was 44.1%; in the assay on SW-620 colon, 50.6%; in the assay on HCT-116 colon, 19.1%; with HCC-2998 colon, 40.7%; in the assay with KM12 colon, 17.9%; with MDA-MB-468 breast, 7.22% (active).

Regarding `Clc1cccc(N/N=C/c2c[nH]c3ccc(Br)cc23)n1`, the growth in the assay on SR leukemia is -14% (active); in the assay on RPMI-8226 leukemia, 1.81% (active); with OVCAR-8 ovarian it was 42%; with OVCAR-5 ovarian, 14%; in the assay with OVCAR-4 ovarian it was 61%; with SK-OV-3 ovarian, 25.3%. In addition, the growth in the assay with IGROV1 ovarian is -33.2% (active); with OVCAR-3 ovarian, 18.6%; in the assay with HS 578T breast it was 32.9%; in the assay with NCI/ADR-RES ovarian, 2.49% (active); with T-47D breast, 22%; in the assay with BT-549 breast, -6.46% (active). Moreover, the growth in the assay on MDA-MB-435 melanoma was -0.779% (active); in the assay on SW-620 colon, 6.71% (active); in the assay on HCC-2998 colon, -9.69% (active); with KM12 colon, 4.64% (active); with MDA-MB-468 breast it was -10.3% (active).
